Measurements reported in the supplement of paper PMC10338343.
± gives the standard deviation.

Test system: MILI (PIWIL2) piRISC loaded with L1MC piRNA (26 nt)
Test: pre-steady-state target cleavage rate (min^-1); guide: L1MC piRNA 5'p-UAACUAAAUACUAUGCAAGCUGUAGG; MIWI and MILI are mouse PIWI proteins and EfPiwi is from a freshwater sponge; tags in brackets are library labels; higher = faster piRNA-guided slicing of the target
Details: auxiliary factor: 500 nM mouse GTSF1
Summary of the method: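 The pre-steady-state cleavage rate came from a burst-and-steady-state fit to pooled data from three Cleave-'n-Seq trials, in which uncleaved targets were sequenced and normalised to depth and to weakly complementary targets. Each reaction held 0.1 nM transcribed, DNA-blocked target RNA library and 1 nM active affinity-purified piRISC carrying one synthetic guide, with or without 500 nM GTSF1 partner protein, in HEPES–potassium acetate buffer at 33 °C for 0–8 or 0–960 min. k3 was capped at 0.0001 min^-1.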

Sequence | pre-steady-state target cleavage rate
UCCUGGAUGUCCUUCCAUAGUAUUUAGUUA | 0.0223 ± 0.008
UCCUGGAACAGCUUGCAUAGUAAAUAGUAA | 0.143 ± 0.035
UCCUGGAUCAGCUUGCAUACUAUUUUGUUA | 0.0178 ± 0.0061
UCCUCCUACAGCUUGCAUUAGUAUUUAGUUA | 0.0229 ± 0.0088
UCCUGGAUGUCCUUGCUAUGUAUUUAGUAA | 0.00762 ± 0.0042
UCCUGGUACAGCUUGCUAAGUAUUUAGAAA | 0.0132 ± 0.0056
UCCUGGAUGUCCUUGCAUAGUAUAUAGUAA | 0.0276 ± 0.01
UCCUGGAUGUCGAAGCAUAGUAUUUAGUAUA | 0.0394 ± 0.0091
UCCUGGUACAGCUAGCAUAGUAUUUUCAAA | 0.0662 ± 0.02
UCCUGCUACAGCUUGCAUAGUAUAAACAAA | 0.0722 ± 0.022
UCCUCCUACAGCUUGCAUAGUUAUUUCAAA | 0.0507 ± 0.016
UCCUGGAUGUCGUUGCAUAGUAUUAAGUAA | 0.0273 ± 0.012
UCCUGGAUCAGCUUGCAUACUAUAUAGUUA | 0.018 ± 0.0043
UCCUGGAUCAGCUUGCAUAGUAUUAUCAAA | 0.0975 ± 0.021
UCCUGGAUGUGCUUGCUUAGUAUUUUGUUA | 0.0645 ± 0.017
UCCUGGUACAGCUUGCAUAGUAUUAUCAAA | 0.0127 ± 0.0058
UCCUGGAACAGGUUGCAUAGUAUUUACUUA | 0.0532 ± 0.012
UCCUGGAUCAGCUUGCAUAGUAUAUAGAAA | 0.115 ± 0.03
UCCUGGAUCAGCUUGCAUAGUAAAUAGAAA | 0.0183 ± 0.0078

Sequence | pre-steady-state target cleavage rate
UCCUGGAUCAGCUUGCAUUCUAUUUAGUAA | 0.0151 ± 0.0057
UCCUGGAUGUCGAUGGAUAGUAUUUUGUUA | 0.00767 ± 0.0043
UCCUGGAUGUCCUAGCAUAGAAUUUAGUUA | 0.00538 ± 0.004
UCCUCCUACUCGUUGCAUAGUAUUUAGAAA | 0.076 ± 0.019
UCCUGGAUGUCCUAGCAUACUAUUUAGUUA | 0.0115 ± 0.0063
UCCUGGAACAGCUUGCAUAGUAUUAUCUUA | 0.0578 ± 0.015
UCCUGGAUGAGCUUGCAUAGUAAUAAGUUA | 0.202 ± 0.045
UCCUGGAUGACGUUGCAUAGUAUUUACAAA | 0.0104 ± 0.0057
UCCUCCUACAGCUUGCAUAGAAAUUAGUUA | 0.0406 ± 0.0085
UCCUGGUACAGCUUGGAUAGAAUUUAGUUA | 0.0709 ± 0.025
UCCUGGAUGUCCUUGCAUACUAUUUUGUUA | 0.00525 ± 0.0044
UCCUGGUACAGCAAGCAUAGUAUUUACAAA | 0.0528 ± 0.019
UCCUGGAACACCUUGCAUAGUAUUAAGUUA | 0.189 ± 0.034
UCCUGCUACAGCAUGCAUAGUAUUUACAAA | 0.146 ± 0.043
UCCUGCUACAGCUUGCAUCAGUAUUUAGUUA | 0.015 ± 0.0065
UCCUGGAACAGCUUGCAAAGUAUUUUCAAA | 0.0111 ± 0.0049
UCCUGGAUGAGCUAGCAUAGUAUUUUGUUA | 0.159 ± 0.036
UCCUGGAUGAGCUUGCAUAGUAUUAUGAAA | 0.00473 ± 0.0045
UCCUGGAUGUCCUUGUCAUAGUAUUUAGUUA | 0.0189 ± 0.009
